Measurements taken from the supplement of paper PMC10981050.
Several values for one entry are separate records, joined by “and”; a condition that tells them apart may be missing. Equal values may be shown once. Where a name gives a salt, the structure may show the parent alone.

How the values were obtained:
Assay in all cases: cell viability relative to vehicle control; higher = less cytotoxic
Settings in all cases: 10 µM
K562 = system: K562
Method in brief: (§1)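 Mutant clones made by CRISPR editing and their isogenic wild-type counterparts, from four leukaemia lines, were exposed to a single 10 µM dose of each library compound for 48 h. The supernatant was then removed and CellTiter-Glo luminescence was read. Viability was reported as percent of the on-plate vehicle control.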

MARIMO = system: MARIMO
Method in brief: as §1

MOLM14 = system: MOLM14
Method in brief: as §1

OCI-AML2 = system: OCI-AML2
Method in brief: as §1

Compound | cell viability (K562; SRSF2 genotype: SRSF2 P95H/wt) | cell viability (K562; SRSF2 genotype: SRSF2 wt/wt) | cell viability (MARIMO; SRSF2 genotype: SRSF2 P95H/wt) | cell viability (MARIMO; SRSF2 genotype: SRSF2 wt/wt) | cell viability (MOLM14; SRSF2 genotype: SRSF2 P95H/wt) | cell viability (MOLM14; SRSF2 genotype: SRSF2 wt/wt) | cell viability (OCI-AML2; SRSF2 genotype: P95H/wt) | cell viability (OCI-AML2; SRSF2 genotype: wt/wt)
CC(C)(C)c1cc(/C=C(\C#N)C(N)=S)cc(C(C)(C)C)c1O [Tyrphostin AG 879 (AG 879)] | 22.1% and 17.9% | 25.2% | 73.5% | 68.3% | 20.1% | 14.8% | 7.33% | 15.8%
O[C@H]1[C@H]2c3cc4c(cc3CN3CCC(=C[C@@H]1O)[C@H]23)OCO4 [Lycorine] | 18.3% and 25.2% | 27.9% | 23% | 20.6% | 18.2% | 7.75% | 0.46% | 1.41%
CN1CC[C@@H](NC(=O)Nc2ccc(C#N)cc2)C[C@@H]1c1nc2ccccc2[nH]1 | 98.5% and 104% | 107% | 104% | 109% | 98.8% | 100% | 98.1% | 112%
O=C(c1ccc(OCCN2CCCCC2)cc1)c1c(-c2ccc(O)cc2)sc2cc(O)ccc12 [Evista (Raloxifene Hydrochloride)] | 75.3% and 80.4% | 81.3% | 79.3% | 77.8% | 76.2% | 81.3% | 82.7% | 77.2%
CC1(C)CCCC2(C)C1CCC1(C)OC(=O)CC12 (stereo not given) [Sclareolide (Norambreinolide)] | 109% and 97.8% | 99.8% | 95.2% | 98.7% | 101% | 106% | 102% | 89.7%
O=C1c2ccccc2C(=O)C1c1ccccc1 [Phenindione (Rectadione)] | 103% and 98.4% | 105% | 105% | 104% | 107% | 106% | 101% | 113%
CN1CCc2cc(Nc3ncc(C4CC4)c(NCCCNC(=O)C4CCC4)n3)ccc2C1 | 34.8% and 33.1% | 55.2% | 3.21% | 1.31% | 0.63% | 0.39% | 1.22% | 4.15%
COc1cc(/C=C/C(=O)O[C@H]2CC[C@]34C[C@]35CC[C@]3(C)[C@@H]([C@H](C)CCC=C(C)C)CC[C@@]3(C)[C@@H]5CC[C@H]4C2(C)C)ccc1O [Gamma-Oryzanol] | 96.7% and 93.9% | 97.5% | 98.5% | 107% | 103% | 101% | 97.7% | 107%
C[C@H](C[C@H](O)[C@@H](O)C(C)(C)O)C1=C2C[C@H](O)[C@H]3[C@@]4(C)CCC(=O)C(C)(C)[C@@H]4CC[C@]3(C)[C@@]2(C)CC1 [Alisol A] | 85.4% and 85.1% | 89.8% | 86.9% | 79.1% | 98.4% | 96.2% | 84.9% | 83.5%
C=Cc1c(C)c2cc3nc(cc4[nH]c(cc5nc(cc1[nH]2)C(C)=C5CCC(=O)O)c(CCC(=O)OC)c4C)C1(C)C3=CC=C(C(=O)OC)C1C(=O)OC (stereo not given) [Verteporfin (Visudyne)] | 68.3% and 75.3% | 70.6% | 87.7% | 85.2% | 80.2% | 59.8% | 69.7% | 77.9%
COc1cc2c(cc1O)CC[n+]1cc3c(OC)c(OC)ccc3cc1-2 [Jatrorrhizine] | 91.4% and 98.7% | 95.8% | 107% | 103% | 101% | 99.8% | 105% | 98.2%
O=C(NNc1ccccc1)c1ccncc1 | 82.8% and 97.5% | 77.1% | 91.1% | 101% | 93.5% | 89.5% | 92.7% | 97.9%
N#C[C@@H]1CCCN1C(=O)CNC12CC3CC(CC(O)(C3)C1)C2 [Vildagliptin (LAF-237)] | 87.8% and 87.2% | 84.8% | 81.8% | 88.6% | 83.9% | 89% | 88.8% | 87.7%
FC(F)(F)Oc1ccc2nc(-c3ccc(OCCOCCOc4ccc(-c5nc6ccc(OC(F)(F)F)cc6[nH]5)nc4)cn3)[nH]c2c1 | 52.4% and 53% | 56.4% | 26.9% | 39.3% | 50.4% | 41.3% | 18.4% | 24.8%
Cc1nc(N)sc1-c1ccnc(Nc2ccc(N3CCOCC3)cc2)n1 | 59.9% and 67.6% | 64.5% | 40.8% | 44.3% | 5.52% | 4.7% | 9.4% | 13.7%
COc1cc(C=O)ccc1OC(C)=O [Acetylvanillin] | 99.2% and 99.9% | 99.7% | 104% | 103% | 104% | 101% | 98.4% | 104%
CC(C)(C)C(=O)OCOP(=O)(COCCn1cnc2c(N)ncnc21)OCOC(=O)C(C)(C)C [Adefovir Dipivoxil (Preveon, Hepsera)] | 59.1% and 71.3% | 75.8% | 30.7% | 36.8% | 0.75% | 0.59% | 0.85% | 2.98%
CO[C@H]1C[C@@H]2CC[C@@H](C)[C@@](O)(O2)C(=O)C(=O)N2CCCC[C@H]2C(=O)O[C@H]([C@H](C)C[C@@H]2CC[C@@H](OCCO)[C@H](OC)C2)CC(=O)[C@H](C)/C=C(\C)[C@@H](O)[C@@H](OC)C(=O)[C@H](C)C[C@H](C)/C=C/C=C/C=C/1C [Everolimus (RAD001)] | 59.9% and 63.6% | 70.4% | 73.8% | 71.6% | 57.4% | 51.4% | 60% | 61.6%
CC(C)=CCc1cc2c(cc1O)O[C@H](c1ccc(O)cc1)CC2=O [Bavachin] | 95.2% and 87.3% | 100% | 96.5% | 99.5% | 111% | 109% | 101% | 114%
C=CCNC1=C2C[C@@H](C)C[C@H](OC)[C@H](O)[C@@H](C)/C=C(\C)[C@H](OC(N)=O)[C@@H](OC)/C=C\C=C(/C)C(=O)NC(=CC1=O)C2=O [17-AAG (Tanespimycin)] | 20.1% and 29.1% | 25% | 27.3% | 24.3% | 1.11% | 1.2% | 18.8% | 20.6%

Compound | cell viability (K562; SRSF2 genotype: SRSF2 P95H/wt) | cell viability (K562; SRSF2 genotype: SRSF2 wt/wt) | cell viability (MARIMO; SRSF2 genotype: SRSF2 P95H/wt) | cell viability (MARIMO; SRSF2 genotype: SRSF2 wt/wt) | cell viability (MOLM14; SRSF2 genotype: SRSF2 P95H/wt) | cell viability (MOLM14; SRSF2 genotype: SRSF2 wt/wt) | cell viability (OCI-AML2; SRSF2 genotype: P95H/wt) | cell viability (OCI-AML2; SRSF2 genotype: wt/wt)
CN(C)CCc1c[nH]c2ccc(C[C@H]3COC(=O)N3)cc12 [Zolmitriptan (Zomig)] | 96.7% and 103% | 104% | 107% | 102% | 99.4% | 104% | 108% | 101%
CC(=O)OC1CC2(C)C(CC(O)C3C4(C)CCC(O)C(C)C4CCC32C)C1=C(CCC=C(C)C)C(=O)O (stereo not given) [Fusidine] | 96.3% and 99.9% | 89.4% | 97.5% | 98% | 98.9% | 96.8% | 94.2% | 99.2%
O=c1cc[nH]c(=S)[nH]1 [2-Thiouracil] | 101% and 103% | 100% | 98.6% | 109% | 106% | 106% | 107% | 104%
C[C@H]1CO[C@@H]2Cn3cc(C(=O)NCc4ccc(F)cc4F)c(=O)c(O)c3C(=O)N12 | 84.6% and 81.9% | 71.5% | 90.2% | 95.4% | 92.8% | 88.8% | 83.9% | 86.6%
COc1ccccc1OCC(O)CO (stereo not given) [Guaifenesin (Guaiphenesin)] | 106% and 104% | 107% | 103% | 108% | 107% | 109% | 105% | 118%
CC1(C)S[C@@H]2[C@H](NC(=O)Cc3ccccc3)C(=O)N2[C@H]1C(=O)O.CCN(CC)CCOC(=O)c1ccc(N)cc1 [Penicillin G Procaine] | 107% and 104% | 101% | 104% | 118% | 99.7% | 109% | 97.8% | 99.4%
CNc1nc(Nc2cn(C(C)(C)C#N)nc2C)ncc1C(F)(F)F | 101% and 102% | 103% | 101% | 108% | 98.8% | 101% | 102% | 105%
Cn1cc(-c2ccncc2)c(-c2ccc(OCc3ccc4ccccc4n3)cc2)n1 | 79.8% and 91.7% | 91.2% | 93% | 90.4% | 65% | 71.4% | 71.5% | 68%
CC(=O)c1ccc(C)cc1O [2'-Hydroxy-4'-methylacetophenone] | 97.1% and 95% | 104% | 95.6% | 103% | 102% | 102% | 94.5% | 107%
C=C1[C@@H]2CC[C@@H](C2)C1(C)C [Camphene] | 105% and 102% | 106% | 102% | 111% | 95% | 108% | 98.5% | 97.1%
Cc1ccc(S(=O)(=O)Nc2cc(-c3ccc(C#N)s3)ccc2C)cc1 | 12.9% and 36.3% | 33.5% | 7.34% | 8.88% | 1.58% | 1.53% | 2.78% | 5.12%
COC(=O)C1=CO[C@@H](O[C@@H]2O[C@H](CO)[C@@H](O)[C@H](O)[C@H]2O)[C@@H]2C(CO)=CC[C@H]12 [Geniposide] | 98.8% and 85.3% | 87.9% | 84.1% | 100% | 94.9% | 92.3% | 99.6% | 89.8%
Cc1cc(-c2nc(-c3ccc(OC(F)(F)F)cc3)no2)nn1Cc1ccnc(N2CCN(C3CC3)CC2)c1 | 61.8% and 46.9% | 54.1% | 63% | 53.7% | 63.5% | 51.8% | 52.2% | 46.9%
Cc1cc(C)c(/C=C2\C(=O)Nc3ccccc32)[nH]1 [Semaxanib (SU5416)] | 102% and 103% | 105% | 88.3% | 97.4% | 20% | 19.8% | 28.1% | 39.9%
Cc1c(-c2ccc(C(N)=O)c3[nH]c4cc(C(C)(C)O)ccc4c23)cccc1-n1cnc2ccccc2c1=O | 80.1% and 89.9% | 92.2% | 73.5% | 66.2% | 48.4% | 54.8% | 43.6% | 46.2%
Nc1ncccc1-c1nc2ccc(-c3ccccc3)nc2n1-c1ccc(C2(N)CCC2)cc1 [Miransertib (ARQ 092)HCl] | 35.5% and 48% | 30.4% | 75.3% | 72.4% | 39.3% | 48.1% | 33% | 49.2%
CC(C)[C@H](N)C(=O)OCCOCn1cnc2c(=O)nc(N)[nH]c21 [Valaciclovir HCl] | 100% and 99% | 102% | 101% | 111% | 101% | 101% | 98.7% | 112%
CCOc1nc2cccc(C(=O)OCc3oc(=O)oc3C)c2n1Cc1ccc(-c2ccccc2-c2noc(=O)[nH]2)cc1 [Azilsartan Medoxomil (TAK-491)] | 97.7% | 95.6% | 101% | 108% | 105% | 102% | 102% | 103%
CCCCCCCCCCCCCCCCCCCC(=O)O [Arachidic acid] | 95.7% and 93.1% | 98.9% | 96% | 96.3% | 96.1% | 103% | 103% | 109%
N#C[C@@H]1C[C@@H]2C[C@@H]2N1C(=O)[C@@H](N)C12CC3CC(CC(O)(C3)C1)C2 | 107% and 99.7% | 107% | 97.6% | 88.9% | 96.7% | 99.5% | 96.6% | 108%
